Screens (PubChem)
Only some compounds are listed: those with a hit (about 7.5% of all), similar ones and a draw of the others.
FLuc counter: qHTS profiling assay for firefly luciferase inhibitor/activator using purifed enzyme and Km concentrations of substrates (counterscreen for miR-21 project); Potency, µM (series often up to 57.5 µM), actives largely listed as inhibitors; Luciferin 4-monooxygenase (Photinus pyralis), P08659; purified FLuc, Km substrates, luminescence inhibition; 360,000 compounds, 6.9% hits; note: nearly all actives have a fitted effect of over 55% in size
Target sequence (P08659 whole entry, looked up): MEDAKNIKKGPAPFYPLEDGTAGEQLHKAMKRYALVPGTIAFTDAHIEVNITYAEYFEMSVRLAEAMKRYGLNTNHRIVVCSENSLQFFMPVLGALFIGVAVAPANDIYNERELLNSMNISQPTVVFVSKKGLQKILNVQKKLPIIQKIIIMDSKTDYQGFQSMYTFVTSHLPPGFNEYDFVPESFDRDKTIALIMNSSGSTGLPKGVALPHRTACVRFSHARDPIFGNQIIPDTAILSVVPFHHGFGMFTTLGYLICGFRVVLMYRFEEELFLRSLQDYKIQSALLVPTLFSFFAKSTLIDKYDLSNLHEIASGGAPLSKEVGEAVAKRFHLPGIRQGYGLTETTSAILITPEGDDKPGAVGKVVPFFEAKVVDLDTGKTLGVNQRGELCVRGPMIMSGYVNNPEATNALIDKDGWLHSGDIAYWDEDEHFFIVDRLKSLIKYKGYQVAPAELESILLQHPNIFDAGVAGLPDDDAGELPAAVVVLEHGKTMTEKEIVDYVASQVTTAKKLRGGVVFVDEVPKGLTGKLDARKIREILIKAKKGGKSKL
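Biochemical qHTS of compounds, final roughly 60 µM downward over six points, against 10 nM purified firefly luciferase using Km concentrations of substrates (10 uM D-luciferin, 10 uM ATP) in Tris acetate pH 7.5 buffer; luminescence output.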
ELG1 genotoxic: qHTS screen for small molecules that induce genotoxicity in human embryonic kidney (HEK293T) cells expressing luciferase-tagged ELG1 | HEK293T ELG1-luciferase reporter, luminescence, 16 h | 330,000 compounds, 1.3% hits | Potency, µM (titrated, usually from 46 µM), most hits filed as activators; note: nearly all actives have a fitted effect of over 60% in size
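Luminescence read-out: rising ELG1-luciferase signal, reflecting elevated ELG1 protein under genetic stress, flags genotoxic compounds. Cells were treated for 16 hr at 37 °C before ONE-Glo detection.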
NPC1 promoter act: qHTS Assay for NPC1 Promoter Activators | Potency, µM (highest dose often 9.22 µM), actives largely listed as activators | 320,000 compounds, 2.4% hits | Huh7 NPC1 promoter luciferase reporter, 24 h | AID 485313, 2010; note: nearly all actives have a fitted effect of over 60% in size
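Stably transfected Huh7 (NPC1 promoter→luciferase), 1500 cells/well in Opti-MEM + 10% FBS, 2 h settle, then compound 24 h at 37 °C. Luminescence after 10 min with Amplite reagent.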
SMN2 splice up: qHTS Assay for Enhancers of SMN2 Splice Variant Expression | HEK293 SMN2-luciferase splicing reporter, luminescence, 30-36 h | Potency, µM (highest dose often 46.1 µM), most hits filed as activators | 210,000 compounds, 2.8% hits; note: nearly all actives have a fitted effect of over 55% in size
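qHTS luciferase splicing reporter: luminescence rises when SMN2 exon 7 is included in transfected HEK293 cells. Compound exposure lasted 30-36 h at 37C, with 4.5 mM final sodium butyrate as control, followed by a ONE-Glo read.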
Rab9 prom act: qHTS Assay for Rab9 Promoter Activators. Huh7 Rab9 promoter-luciferase reporter, luminescence, 24 h. Potency, µM (top dose mostly 9.22 µM), most hits filed as activators. 320,000 compounds, 2.8% hits; note: nearly all actives have a fitted effect of over 60% in size
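Stable Rab9-luc Huh7, 1500 cells/well, 2 h settle; cmpd in DMSO, 24 h, 37 °C/5% CO2; luciferase reagent 10 min RT; luminescence.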
Luc counter: Counterscreen for Luciferase (Kinase-Glo TM) Inhibition | Luciferin 4-monooxygenase (Photuris pensylvanica), Q27757 | Kinase-Glo luciferase, ATP luminescence, 8 min | Potency, µM (titrated, usually from 38.3 µM), hits mostly inhibitors | AID 1379, 2008 | 200,000 compounds, 0.28% hits; note: nearly all actives have a fitted effect of over 60% in size
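Compound is pinned into ATP-containing buffer (10 uM ATP, imidazole pH 7.2, 7 mM MgCl2). Kinase-Glo luciferase reagent is then added. Light output is recorded following an 8-min room-temperature incubation.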
Numbers stand for hits; n = inactive; u = inconclusive; x = no result given; [ ] = dose if it differs, or a comment. Calls come from the whole dose curve; as a rule, active = well fitted curve in the direction sought with a large enough effect; inconclusive = small, poorly fitted or top-dose-only effect, or another doubt; inactive = no such curve, though single readings can be large; an effect the other way counts as inactive or inconclusive.

SMILES	FLuc counter	ELG1 genotoxic	NPC1 promoter act	SMN2 splice up	Rab9 prom act	Luc counter
COC(=O)c1sc(-c2ccc(C(C)(C)C)cc2)cc1NC(=O)c1ccccc1C(=O)O	11µM	n	n	x	n	x
CC(C)(C)c1ccc(-c2nc3[nH]c(=O)cc(NC(=O)c4ccco4)n3n2)cc1	0.43µM	u	4µM	x	1.1µM	x
c1cncc(-c2nc3ccccc3[nH]2)c1	u	n	n	n	n	n
CC(C)COn1c(=S)[nH]c2ccccc2c1=O	21µM	u	n	n	n	n
O=C(COc1cc2oc(=O)c3c(c2cc1Cl)CCCC3)N1C[C@H]2C[C@@H](C1)c1cccc(=O)n1C2	n	n	n	x	n	x
COc1ccc(CC(=O)Nc2ccc(-c3csc(C)n3)cc2)cc1	n	n	n	x	n	n
O=C(c1cn(-c2ccccc2)nc1-c1cccs1)N1CCOCC1	u	n	n	n	n	n
COc1cc(NC(=O)c2c(OC)cccc2OC)ccc1NC(=O)c1cc2ccccc2o1	u	15µM	u	x	u	x
O=c1/c(=C/c2ccco2)sc2nc(-c3ccccc3Br)nn12	6.7µM	n	n	n	n	n
CCOc1ncccc1C(=O)OCC(=O)Nc1ccc(C(N)=O)cc1	n	n	n	x	n	x
O=C(NCc1ccccc1)c1cnc(Cl)c(Cl)c1	n	n	n	x	n	x
c1ccc(-n2cnc3cc(NCc4ccco4)ccc32)cc1	9.5µM	u	u	13µM	u	n
Cc1ccc(Nc2nnc(SCC(=O)NCC3CCCO3)s2)cc1 (stereo not given)	x	n	x	x	x	x
O=C(O)CCN1C(=O)/C(=C\c2cccc(OCC(=O)Nc3ccc(Cl)cc3)c2)SC1=S	17µM	n	n	x	n	x
CCOC(=O)c1cnc(Nc2ccc(OCC)cc2)nc1C	u	u	u	n	n	n
COc1nc(C)ccc1-c1noc(-c2cccnc2)n1	23.9µM	u	u	x	u	x
Cc1ccc(/C=N/NC(=O)c2nnn(-c3nonc3N)c2-c2cccs2)cc1	9.5µM	n	n	x	n	x
O=C(Nc1ccccc1O)c1ccc(NS(=O)(=O)c2cccc3cccnc23)cc1	u	16µM	n	x	u	x
COc1cc(/C=C(\C#N)c2nc3ccc(C)cc3[nH]2)ccc1OC(C)C	n	x	x	n	x	x
Cc1cc(=O)[nH]c(N/N=C/c2ccc([N+](=O)[O-])cc2)n1	n	n	n	n	n	n
Nc1c(-c2cccs2)cnn1-c1nc(-c2ccc(Cl)cc2Cl)cs1	u	n	n	n	n	n
c1ccc(-n2cnc3cc(NCc4cccs4)ccc32)cc1	2.1µM	u	u	n	1µM	n
COc1ccc(CC(N)C(=O)NC2C(CO)OC(n3cnc4c(N(C)C)ncnc43)C2O)cc1 (stereo not given)	x	x	x	n	x	n
CCOc1ccc(N(Cc2cc3ccc(C)cc3[nH]c2=O)S(=O)(=O)c2ccccc2)cc1	n	n	n	x	n	x
CCCN1CCC(=O)N([C@H](CSc2ccc(C)cc2)c2ccccc2)CC1	15µM	n	u	x	u	x
SMILES	FLuc counter	ELG1 genotoxic	NPC1 promoter act	SMN2 splice up	Rab9 prom act	Luc counter
Cc1nc(S/C(=C/c2ccc(-c3cccc(Cl)c3)o2)C(=O)O)n[nH]1	5.4µM	n	n	n	n	n
CCOc1ccc(N(CC(=O)NCCc2ccc(C)cc2)S(=O)(=O)c2c(C)noc2C)cc1	n	n	n	x	n	x
COCCCNS(=O)(=O)c1cc2c3c(c1)C(C)C(=O)N3CCC2 (stereo not given)	n	n	n	x	n	x
Nc1c(-c2ccccc2)cnn1-c1cccc([N+](=O)[O-])c1	15µM	u	u	n	u	n
CN(Cc1ccccc1)C(=O)Nc1ccc2c(c1)N(C)C(=O)c1ccccc1S2	n	x	x	x	x	x
O=c1c2c(nc3cc(-c4cccc(F)c4)[nH]n13)CCC2	6µM	u	1.6µM	8.9µM	1.1µM	n
C=CCn1c(SCC(=O)Nc2nccs2)nnc1-c1ccco1	n	n	n	n	n	n
CCN(CC)C(=O)C1=C(C)Nc2nc3ccccc3n2C1c1cccc(Cl)c1 (stereo not given)	n	x	x	n	x	x
COc1ccc(-c2cn3nc(SCC(=O)Nc4cccc(C)c4C)ccc3n2)cc1	2.13µM	x	x	x	x	x
CCOC(=O)N1CCC(NC(=O)CN(c2ccc(C(C)C)cc2)S(=O)(=O)c2c(C)nn(C)c2C)CC1	n	n	n	x	n	x
COc1ccc(-c2noc(CCC(=O)N3CCN(c4ccccc4)CC3)n2)cc1	x	n	x	x	x	x
Cc1ccccc1N=C1NC(=O)/C(=C/c2cccn2-c2cccc(C(=O)O)c2)S1	u	n	n	n	n	n
CCc1ccc(/C=C(\C#N)C(=O)NC2CCS(=O)(=O)C2)cc1 (stereo not given)	x	n	x	x	x	x
Cc1ccc(-c2cc(C(=O)N/N=C/c3ccco3)[nH]n2)cc1	21µM	n	n	n	n	n
COc1ccc(OC)c(/C=N/N=C2\SCC(=O)N2Cc2ccco2)c1	n	n	n	n	n	n
O=C(Nc1ccc2nc(SCC(=O)N3CCOCC3)sc2c1)c1ccc(F)cc1	21.3µM	x	x	x	x	x
C[C@H](C(=O)c1ccccc1)C(c1ccccc1)N1CCOCC1 (stereo not given in full)	x	x	x	n[9.22 µM]	x	n[7.66 µM]
Cc1cc(C)nc(NC(=O)Nc2ccc3c(c2)OCO3)c1	u	u	0.71µM	2.5µM	0.56µM	n
CC(C)(C)c1nnc(NC(=O)c2ccc(Cl)nc2)s1	u	n	n	x	4.47µM	n
CC(C)Cc1csc(NC(=O)C(C)C)c1C(=O)O	n	n	n	x	n	x
Cc1ccc2nc(-c3cccnc3)c(Nc3ccccc3C)n2c1	n	n	n	n	n	n
COc1ccc(N/C=C/C(=O)c2ccc(OC)c(OC)c2)cc1	2.39µM	n	n	x	n	x
Cc1ncsc1CCOC(=O)C1C2CC3CC(C2)CC1C3 (stereo not given)	n	n	n	n	n	n
Cc1cccn2cc(-c3ccc(Cl)cc3)nc12	0.38µM	2.1µM	u	x	1.3µM	x
COc1ccc(OC)c(CNC(=O)c2ccc(C)c(NC(=O)c3nsc4ccccc34)c2)c1	n	x	x	x	x	x
SMILES	FLuc counter	ELG1 genotoxic	NPC1 promoter act	SMN2 splice up	Rab9 prom act	Luc counter
CCOC(=O)c1ccc(NC(=O)c2nn(CC)cc2Br)cc1	11µM	u	u	u	u	n
Cc1ccc(N2CC(NC(=O)c3ccco3)CC2=O)cc1 (stereo not given)	n	x	x	x	x	x
Nc1ccc(Oc2ccc3c(c2)C(=O)N(CC2CCCO2)C3=O)cc1 (stereo not given)	9.53µM	u	u	x	u	x
C/C=C/c1ccc(OCCSc2nc(C)cc(=O)[nH]2)c(OC)c1	13.5µM	u	n	n	n	n
CCCCc1ccc(-c2ccc(Br)cc2)nc1	1.2µM	u	1.3µM	3.5µM	1µM	n
Cn1c(=O)c(C(=O)COC(=O)c2cc(-c3ccccc3)nc3ccccc23)c(N)n(Cc2ccccc2)c1=O	n	n	n	n	n	n
CCOc1ccc(NC(=O)Cn2c(CCC(=O)O)ccc2-c2ccc(Cl)cc2)cc1	u	x	x	n	x	x
COc1ccc(NC(=O)Nc2nnc(-c3cccs3)s2)cc1	u	n	4.5µM	x	4µM	x
CCN(CC)CCCNC(=O)c1ccc2nc(CCc3ccccc3)oc2c1	n	x	x	x	x	x
